# AMPAR-TARP mod: modulates AMPAR-stargazin complexes; hit rate 3.5% among 40,000; AID 1259245; calls only at 30 µM; HEK293 GluA2+stargazin, membrane potential dye (FDSS), glutamate EC50; hits were called plate by plate, in both directions; O88602+P19491;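 active means any of four per-well response measures lying three or more SD from its plate-wide compound average, in either direction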
# GIRK2 act: GIRK2 channel activators by thallium flux; P48051; HEK293 GIRK2/NPY4 cells, thallium flux fluorescence; activation (% efficacy), % for hits at 37.5 µM; 34,000 tested, under 10 active;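 active means primary screen hit, no activity in plain HEK293 cells, and in GIRK2-only cells above 5% efficacy rising with concentration; inactive means the rest, including fluorescent compounds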;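 further: efficacy is normalized control-subtracted fluorescence 15 s after thallium addition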
# Target sequence (P48051 whole entry, looked up): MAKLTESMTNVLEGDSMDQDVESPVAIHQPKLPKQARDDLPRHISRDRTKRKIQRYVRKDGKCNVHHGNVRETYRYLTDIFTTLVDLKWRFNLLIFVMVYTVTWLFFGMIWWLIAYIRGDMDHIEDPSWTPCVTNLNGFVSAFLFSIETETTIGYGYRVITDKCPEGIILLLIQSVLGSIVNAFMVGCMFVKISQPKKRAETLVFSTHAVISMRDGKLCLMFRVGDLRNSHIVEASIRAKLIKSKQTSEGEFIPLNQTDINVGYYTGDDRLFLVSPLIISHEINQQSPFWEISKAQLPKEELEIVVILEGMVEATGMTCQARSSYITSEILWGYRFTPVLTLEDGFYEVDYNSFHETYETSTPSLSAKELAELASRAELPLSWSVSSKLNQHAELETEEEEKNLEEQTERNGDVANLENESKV
# * marks the source's active call; other numbers are inactive results; i = inactive; x = no result shown; + = active, no number; ! = a repeat was not active. Shown is part of a subset that was picked to be rich in hits.
SMILES,AMPAR-TARP mod,GIRK2 act
CCCc1nc2ccccc2n1Cc1ccccc1OC,+,x
Cc1cc(=O)n(CC(=O)Nc2nc3ccccc3[nH]2)cn1,i,i
Cc1ccnc(SCCn2c(N3CCOCC3)nc3c2c(=O)n(C)c(=O)n3C)n1,+,x
COc1ccc(/C=C2\Oc3c4c(cc(C)c3C2=O)OCN(C2CC2)C4)cc1OC,i,i
CN(C)S(=O)(=O)c1ccc(C(=O)Nc2nnc(-c3ccc(Br)s3)o2)cc1,i,i
O=C(COc1ccccc1C1CC(c2cccs2)=NN1C(=O)c1ccccc1)N1CCCC1 (centres undefined),i,x
CN1C(=O)N(C)C2(CCN(C(=O)Cc3ccc(Cl)cc3)CC2)C1=O,i,i
CCOc1ccc(NC2=C/C(=N/S(=O)(=O)c3ccc(OC)cc3)c3ccccc3C2=O)cc1,i,x
O=C(CSCc1ccccc1)NCCc1ccsc1,i,i
Cc1ccc(OCCCCn2c(CNC(=O)c3ccco3)nc3ccccc32)cc1,x,i
CN1CCc2c(sc(NC(=O)c3ccc(Cl)cc3)c2-c2nc3ccccc3s2)C1,i,x
CC(C(=O)Nc1ccc(F)c(F)c1F)N1C(=O)c2ccccc2S1(=O)=O (centres undefined),i,x
COc1ccc(/C(O)=C2\C(=O)C(=O)N(CCCN(C)C)C2c2ccco2)cc1Cl (centres undefined),i,x
COc1ccc(-c2nnc(-c3ccncc3)o2)cc1OC,+,x
CCOc1ccccc1NC(=O)Cn1c(C)cc(C)c(-c2nc(-c3ccc(Cl)cc3)no2)c1=O,+,x
O=C(CCCn1nc(-c2ccc(Cl)cc2)ccc1=O)Nc1ccc2c(c1)OCCO2,+,i
O=c1cc(-c2ccc(F)cc2)nc(SCc2nc(-c3ccc4c(c3)OCO4)no2)[nH]1,i,x
COc1ccc(N2C(=O)C3N=NN(Cc4ccc(Cl)cc4)C3C2=O)cc1OC (centres undefined),i,i
C=CCN1CC(c2nc3ccccc3n2Cc2c(C)c(C)cc(C)c2C)CC1=O (centres undefined),+,x
O=c1c2c3c(sc2ncn1/N=C/c1cccnc1)CCC3,+,x
CCCC(=O)Nc1cc(C)nn1-c1nc(-c2ccccc2)cs1,x,i
CC(=O)N1CCc2c(sc(NC(=O)c3cc(C)no3)c2C#N)C1,i,i
COc1cccc(NC(=O)NCCCn2nc(-c3ccco3)ccc2=O)c1,i,i
O=C(C1COCC(=O)N1Cc1ccccc1)N1CCN(c2ccc(F)cc2)CC1 (centres undefined),i,i
COc1ccccc1CNC(=O)C(=O)Nc1ccc(C)c(N2CCCC2=O)c1,i,i
SMILES,AMPAR-TARP mod,GIRK2 act
Cc1cc(C(=O)Nc2nnc(-c3cc(C)n(C)n3)o2)nn1C,+,i
O=C(Cn1c(-c2cnccn2)nc2ccccc21)Nc1ccc(F)c(Cl)c1,+,i
O=C(c1ccccc1Oc1ccccc1)N1CCC(c2cccs2)CC1,i,i
CCOCCn1c(=O)c2c(nc(-n3nc(C)cc3C)n2Cc2ccc(F)cc2)n(C)c1=O,i,i
CCCCN1CC(c2nc3ccccc3n2Cc2cccc(Cl)c2)CC1=O (centres undefined),+,x
CSc1ccccc1CN1CCC(CNC(=O)C(=O)Nc2ccccc2Cl)CC1,+,i
CCOc1ccc(-c2ccc(=O)n(CCNC(=O)Nc3cc(C)ccc3OC)n2)cc1,i,i
Cc1ccc(S(=O)(=O)N(CC(O)CNCC(=O)O)c2ccc(F)cc2)cc1 (centres undefined),i,i
COc1ccccc1-c1cnn2c(N3CCN(CC#N)CC3)cc(C)nc12,i,i
CS(=O)(=O)c1ccc(CC(=O)Nc2nc3cc4c(cc3s2)OCO4)cc1,i,x
Cc1cc(NC(=O)C(=O)NCc2ccc3c(c2)OCO3)ccc1N1CCCC1=O,i,i
O=C(/C=C/c1cccs1)NCC1CCN(Cc2ccsc2)CC1,+,i
Cc1cc([N+](=O)[O-])ccc1NC(=O)C(=O)Nc1cccc(C)c1C,i,x
CCCCn1c(SCc2nc(-c3cc(OC)cc(OC)c3)no2)nc2ccsc2c1=O,i,i
COc1ccc(CNC(=O)C(=O)NCC2CCN(C(=O)Nc3ccc(F)cc3)CC2)cc1,i,i
CSc1nn(CC(=O)Nc2cccc(C)c2C)c(N)c1S(C)(=O)=O,+,i
O=C(NCC1(O)CCOCC1)C1CCCCC1,x,i
Cc1cc(C(=O)N2CCC3(CC2)OCCN3S(=O)(=O)c2cccs2)c(C)o1,+,i
Cc1cc(C)c(S(=O)(=O)N2CCN(S(=O)(=O)N3CCCC3)CC2)c(C)c1,i,i
COc1ccc(NC(=O)c2cc(=O)c(OC)co2)c(OC)c1,+,i
COc1ccc(C)cc1S(=O)(=O)N1CCN(Cc2nc(C(C)(C)C)cs2)CC1,i,i
COc1ccc(-c2ccc(OCCNS(=O)(=O)c3cc(C)c(OC)cc3C)nn2)cc1,i,i
COc1ccc(CNC(=O)C2CCN(c3cc(Sc4cc(C)ccc4C)ncn3)CC2)cc1,i,i
CC(C)(C)n1ncc2c(=O)n(NC(=O)c3cc([N+](=O)[O-])ccc3Cl)cnc21,i,i
CC(C)Cc1cnc2c(c1SCC(=O)Nc1ccccc1F)c(=O)n(C)c(=O)n2C,i,x
SMILES,AMPAR-TARP mod,GIRK2 act
O=C(NCC(c1cccs1)N1CCOCC1)c1c(F)cccc1Cl (centres undefined),i,i
COc1ccc(NC(=O)N2c3ccccc3CC2C(N)=O)c(OC)c1 (centres undefined),i,i
COc1cccc(-c2nnc3ccc(OCCNC(=O)C(F)(F)F)nn23)c1,i,i
COC(=O)C1=C(CS(=O)(=O)c2ccccc2)NC(=O)NC1c1ccc(OC)c(OC)c1 (centres undefined),+,x
CCOCCCNS(=O)(=O)c1cc(Cl)c(C)cc1OC,+,x
O=S(=O)(NCCCN1CCOC(c2ccccc2)C1)c1cccc(Cl)c1 (centres undefined),x,i
Cc1cc(N2CCCCC2)n2nc(C)c(-c3ccccc3Cl)c2n1,i,i
CC(C(=O)Nc1ccc(Br)cc1)N1C(=O)c2ccccc2S1(=O)=O (centres undefined),i,i
CC1Cc2cc(-c3cc(CC(=O)NCc4ccco4)no3)ccc2O1 (centres undefined),+,i
CCc1ccc(S(=O)(=O)NCC2COC3(CCCCC3)O2)s1 (centres undefined),i,i
Cc1cn2c3c(=O)n(Cc4ccccc4F)c(=O)n(C)c3nc2n1CCCN(C)C,+,i
O=C(Nc1cc(-c2ccccc2)nn1CCO)c1ccco1,i,i
Cc1ccc(C(CNC(=O)NC2CCCCC2)N2CCOCC2)cc1 (centres undefined),+,i
COc1ccc(N(C)S(=O)(=O)c2ccsc2-c2nc(-c3ccc(SC)cc3)no2)cc1,+,i
Cc1cc(C)c2c(n1)sc1c(N3CCN(CCO)CC3)ncnc12,+,i
COC(=O)c1ccc(C(=O)N2CCOC(c3ccc(C(F)(F)F)cc3)C2)cc1 (centres undefined),x,i
Cc1cc(N(C)C)nc(NCCNC(=O)c2ccc(Br)o2)n1,x,i
O=C(N1CCC(Cn2cccn2)CC1)C1(c2cccs2)CCCC1,i,i
CSc1ccccc1NC(=O)C(=O)NCC1CCN(C2CCCC2)CC1,+,i
